Rows were chosen to be rich in hits. Some 3.3% of all compounds tested hit in one or more screens of this group.
FGF22 binding = binders of recombinant human FGF22 by thermal shift; 340,000 compounds, 1.5% hits; SYPRO orange fluorescence; percent of sucrose octasulfate shift, DMSO zero; AID 651658; activity (Tm shift, normalised), % at 9.99 µM; Q9HCT0;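 active = mean Tm shift, scaled 0 neutral to 100 positive control, at about 1.3% or above, every replicate too, limit read from the data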
Target sequence (Q9HCT0 whole entry, looked up): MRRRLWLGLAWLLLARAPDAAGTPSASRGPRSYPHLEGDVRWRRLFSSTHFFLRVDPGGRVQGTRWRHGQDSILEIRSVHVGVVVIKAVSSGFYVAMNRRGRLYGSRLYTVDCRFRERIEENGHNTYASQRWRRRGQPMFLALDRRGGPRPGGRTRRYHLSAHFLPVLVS
ERAP1 inh = ERAP1 (human) enzyme inhibition | recombinant ERAP1, Leu-AMC fluorescence, 60 min | inhibition, % at 10.7 µM | 340,000 compounds, 0.15% hits | AID 652197;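 active = mean replicate inhibition of at least 30%, or all replicates individually reaching that 30% level; inactive = mean below 30% and not every replicate reaching it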;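 also: 0% = neutral control wells and 100% = L-leucinethiol positive control wells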
GSIS activator = GLuc luminescence reporter in INS-1E cells, primary screen for activators of glucose-dependent secretion of insulin | INS-1E GLuc reporter insulin secretion, 2-3 h | activation, % at 16.6 µM | 370,000 compounds, 0.61% hits | AID 743287;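 active = lowest replicate activation of at least 40%, so every replicate reaches that level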;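 also: 0% = median of neutral control wells and 100% = median of IBMX positive control wells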
CASP6 VEID inh = inhibitors of human caspase-6. P55212. purified caspase-6, Z-VEID-R110 cleavage fluorescence. inhibition, % at 12.5 µM. 350,000 compounds, 0.53% hits. AID 686996;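 active = mean inhibition across replicates at least about 35%, with every replicate also reaching that limit, limit read from the data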;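 also: 0% = median of neutral control wells and 100% = no fluorescence left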
Target sequence (P55212 24-179 limits assumed): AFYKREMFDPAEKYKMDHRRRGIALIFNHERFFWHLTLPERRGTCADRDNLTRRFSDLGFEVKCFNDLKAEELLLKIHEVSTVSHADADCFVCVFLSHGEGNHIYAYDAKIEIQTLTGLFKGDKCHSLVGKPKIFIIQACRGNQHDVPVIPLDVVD
Target sequence (P55212 194-293 limits assumed): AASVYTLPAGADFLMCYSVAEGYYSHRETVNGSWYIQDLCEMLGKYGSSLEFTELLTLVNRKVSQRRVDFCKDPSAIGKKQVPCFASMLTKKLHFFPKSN
SIRT5 block = inhibitors of human sirtuin-5 desuccinylase. Purified SirT5, succinyl-peptide AMC, trypsin-coupled fluorescence. AID 652115. Q9NXA8. inhibition, % at 15 µM. 330,000 compounds, 1.1% hits; in the data active = inhibition above about 15%
* marks the source's active call; other numbers are inactive results; x = no result shown.

SMILES	FGF22 binding	ERAP1 inh	GSIS activator	CASP6 VEID inh	SIRT5 block
CO[C@H]1CN(C)C(=O)c2cc(NS(=O)(=O)c3ccccc3F)ccc2OC[C@@H](C)NC[C@H]1C	0.1	-2.1	7.1	11.9	0.8
COc1cc(OC)cc(C(=O)N[C@@H](CCSC)c2nc3ccccc3[nH]2)c1	43.1*	-1.2	-4.7	-2.4	1.5
Cc1cc(-c2ccccc2)n2ncc(-c3ccccc3)c2n1	-0.4	-0.4	0.1	-0.3	9.5
COc1ccc(N2CC(NS(=O)(=O)c3cccs3)CC2=O)cc1 (stereo unspecified)	0.1	-4.8	11.0	-2.7	2.1
Cc1ccc(S(=O)(=O)N2CCCCC2)cc1C(=O)N(C)CC(=O)Nc1ccc(Cl)c(C(F)(F)F)c1	-0.2	2.5	-61.8	1.5	-0.7
CCOc1cc(/C=C\c2nc(O)c([N+](=O)[O-])c(=O)[nH]2)ccc1OC(C)C	0.2	5.4	11.7	1.4	14.9
O=C(CCS(=O)(=O)c1ccccc1)Nc1ccc(-c2nc3ccccc3s2)cc1	43.8*	-0.7	-3.1	-0.2	-2.2
CCOC(=O)c1c(-c2cccc([N+](=O)[O-])c2)cn2ccccc12	0.0	-2.4	31.2	-3.4	-1.7
C[C@@H]1CCCCO[C@H](CN(C)C(=O)NC2CCCCC2)[C@@H](C)CN([C@H](C)CO)C(=O)c2cc(NS(=O)(=O)c3cn(C)cn3)ccc2O1	x	x	12.1	x	x
C[C@@H]1CN([C@H](C)CO)C(=O)c2cc(NS(=O)(=O)c3ccc(Cl)cc3)ccc2O[C@H]1CN(C)CC1CC1	-0.4	1.3	2.6	-0.5	0.7
Oc1ccc2ccccc2c1C=Nc1ccccc1Br	0.2	0.4	8.5	0.5	0.1
C[C@@H]1CN([C@@H](C)CO)C(=O)c2cc(NS(=O)(=O)c3ccc(Cl)cc3)ccc2O[C@@H](C)CCCCO[C@@H]1CN(C)Cc1ccc2c(c1)OCO2	x	-0.8	-22.2	-2.5	16.0*
C/C(=N\NC(=O)c1cccc(Br)c1)c1ccc(Br)cc1	x	x	56.3*	x	x
CC(C)NC(=O)Nc1cccc2c1O[C@@H](CN(C)S(=O)(=O)c1ccc(Cl)cc1)[C@@H](C)CN([C@@H](C)CO)C2=O	0.0	-2.1	-9.9	-2.1	-0.2
Cn1cc(CCNC(=O)CCc2nnc(CCCCc3ccccc3)o2)cn1	0.1	0.9	-0.4	-4.0	-0.4
Cc1noc(C)c1NC(=O)N(C)C[C@@H]1OCCCC[C@H](C)Oc2ccc(NC(=O)Nc3cccc4ccccc34)cc2C(=O)N([C@H](C)CO)C[C@@H]1C	-0.4	x	-5.6	x	x
CC(C)CC(=O)Nc1ccc(-c2nc3ccccc3c(=O)[nH]2)cc1	-0.2	-7.8	9.8	-3.1	15.8*
COc1ccc2c3c([nH]c2c1)[C@@H](CO)N(Cc1ccccc1)CC31CN(C)C1	-0.2	71.0*	-7.9	-3.3	1.9
O=C(CCC1CCCN(C(=O)c2ccoc2)C1)NCc1ccc(F)c(F)c1 (stereo unspecified)	0.4	-0.4	-4.6	-1.7	-6.5
C[C@H]1CN([C@@H](C)CO)S(=O)(=O)c2ccc(-c3ccccc3F)cc2O[C@H]1CN(C)Cc1cncnc1	x	-2.2	13.3	-3.5	-7.2
CC(O)CNc1nc(Cl)c(C#N)s1 (stereo unspecified)	43.1*	-0.9	0.3	-1.4	2.2
COc1cc(CCc2ccccc2)c(C(=O)O)c(O)c1C/C=C(/C)CCC=C(C)C	0.5	x	51.6	3.5	31.9*
CO[C@@H]1CN(C)C(=O)c2ccc(NC(C)=O)cc2OC[C@@H](C)N(Cc2ccncc2)C[C@@H]1C	x	x	2.9	x	x
CC(NC(=O)c1ccccc1)C(=O)N/N=C/c1cccc([N+](=O)[O-])c1 (stereo unspecified)	43.0*	-4.4	8.2	-5.3	-2.8
CC(C)c1cc(NCCOCCO)n2c(nc3ccccc32)c1C#N	-0.2	-28.4	51.6*	2.9	-33.0
SMILES	FGF22 binding	ERAP1 inh	GSIS activator	CASP6 VEID inh	SIRT5 block
O=c1c2c([N+](=O)[O-])cc([N+](=O)[O-])cc2sn1Cc1ccccc1	-0.1	87.8*	128.4*	0.9	20.4*
O=C(C[C@@H]1CC[C@H]2[C@@H](COC[C@H](O)CN2C(=O)Nc2ccc(Cl)cc2)O1)NC1Cc2ccccc2C1	-0.3	x	-17.0	x	x
CCCC(=O)Nc1ccc2c(c1)OC[C@@H](C)N(CCC(F)(F)F)C[C@H](C)[C@@H](OC)CN(C)C2=O	-0.1	-0.7	-13.4	-1.4	0.2
O=C(O)c1cccc(-n2cccc2/C=C/[N+](=O)[O-])c1	x	5.0	14.6	65.2*	15.3*
CC(=O)Nc1ccc2c(=O)n(-c3ccccc3)sc2c1	0.0	x	29.6	1.2	1.5
Cc1cc(/C=N/NC(=O)c2cccc(N(C)C)c2)c(C)n1-c1cc(C(=O)O)cc(C(=O)O)c1	0.1	1.8	-3.8	34.8	20.4*
CCc1nnc(NC(=O)c2ccc3nc(CC)c(CC)nc3c2)s1	43.3*	-0.1	-5.5	-2.9	-6.6
CCN1/C(=C\C=C(C(C)=O)C(C)=O)Sc2ccccc21	0.7	8.5	-24.4	x	10.2
COCCN(C(=O)COC(=O)Cc1cccc(OC)c1)c1c(N)n(CC(C)C)c(=O)[nH]c1=O	0.0	1.9	52.7*	-1.3	-3.9
O=S(=O)(N1CCOCC1)n1c(Cc2ccccc2)nc2ccccc21	x	x	49.4*	x	x
CCCCOc1ccc(C(O)C(CN2CCOCC2)c2ccccc2)cc1 (stereo unspecified)	-0.3	-7.2	-16.0	-0.2	15.5*
CCCCCCn1cc(CN2CC(N3CCSCC3)CS2(=O)=O)nn1 (stereo unspecified)	-0.1	-1.4	-10.7	-1.3	17.4*
OC1CCCN(CC(O)COC(c2ccc(F)cc2)c2ccc(F)cc2)C1 (stereo unspecified)	-0.6	0.3	-0.5	-6.5	-5.5
CCOC(=O)c1c(C)c(C(=O)NCc2ccc(OC)cc2)c(C)n1C	-0.3	-0.2	31.1	47.6*	1.0
Cc1cccc(OCC(=O)NNC(=O)C2CCCCC2C(=O)O)c1 (stereo unspecified)	0.0	-1.6	-30.1	-0.2	37.2*
COc1cccc(CNC(=O)C[C@H]2C=C[C@@H](NC(C)=O)[C@H](CO)O2)c1	0.1	0.2	-5.7	1.4	-4.2
O=C(Nc1ccc(F)cc1)N1CC(=O)N2[C@H](CO)[C@H](c3ccc(C#Cc4ccccc4)cc3)[C@@H]2C1	x	x	-35.6	x	x
O=C(Nc1cccc2c(=O)[nH][nH]c(=O)c12)c1ccc([N+](=O)[O-])cc1	0.6	7.6	4.9	41.6*	x
Cc1ccc(C)c(NC(=O)c2cc[n+](C)cc2)c1	-0.1	87.2*	-3.5	-62.4	-4.8
Cc1ccc(Nc2nc(NCC3CCCO3)nc(N)c2[N+](=O)[O-])cc1 (stereo unspecified)	x	x	81.4*	x	x
CN(CC(=O)Nc1ccc(Cl)c(C(F)(F)F)c1)C(=O)c1cc(=O)c2ccccc2o1	-0.1	1.3	-23.2	4.4	21.9*

Screening results (PubChem)
